Bioassay records deposited in PubChem by National Center for Advancing Translational Sciences (NCATS).
CHX counter = counter-screen for Shiga toxin inhibitors: cycloheximide protein synthesis inhibition. cell reporter, cycloheximide protein synthesis inhibition counterscreen. max response, %. 12% of 300,000 active. AID 2314; in the data active = max response mostly above about 13%, no sharp cut-off; inactive = mostly below about 14%; also: read at 38.3 µM for the half of the compounds with a filed dose; 0% is about no effect
NS1 inh = blocks influenza NS1 protein function | 0.4% of 270,000 active | Potency, µM (doses to about 46.1 µM), for the others: at the highest dose activity, positive = more growth; calls by dose curve; also: potency is read from the fitted curve at half-maximal effect; actives are rising curves; nearly all actives have a fitted effect of over 50% in size
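Read-out: OD600 growth recovery of NS1-expressing budding yeast. Cells grown overnight at 30C in -URA glucose medium, washed, resuspended and diluted 1:100 in 2% galactose assay medium, pH 6.0. Same strain lacking NS1 served as positive control.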
LmPK inhibitor = LmPK (Leishmania mexicana) enzyme inhibition. purified LmPK, Kinase-Glo ATP luminescence, 1 h. Potency, µM (top dose mostly 57.5 µM), for the others: at the top dose activity change, negative = inhibition, hits mostly inhibitors. 0.37% of 290,000 active. AID 1721; also: potency is read from the fitted curve at half-maximal effect; % is scaled to controls: 0 for no effect and ±100 for the full control effect
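Kinase-Glo luminescence read after 1 h RT reaction of 0.1 nM LmPK with 0.5 mM PEP and 0.1 mM ADP. Activity scaled between uninhibited and enzyme-free controls.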
FBPA Giardia inh = blocks Giardia fructose-bisphosphate aldolase activity; A8B2U2; purified Giardia FBPA; Potency, µM (series often up to 59.6 µM), inactives show top-dose activity, negative = inhibition, actives largely listed as inhibitors; 0.71% of 290,000 active; AID 2451; also: potency is read from the fitted curve at half-maximal effect; % is scaled to controls: 0 for no effect and ±100 for the full control effect; nearly all actives have a fitted effect of over 55% in size
Target sequence (A8B2U2 whole entry, looked up): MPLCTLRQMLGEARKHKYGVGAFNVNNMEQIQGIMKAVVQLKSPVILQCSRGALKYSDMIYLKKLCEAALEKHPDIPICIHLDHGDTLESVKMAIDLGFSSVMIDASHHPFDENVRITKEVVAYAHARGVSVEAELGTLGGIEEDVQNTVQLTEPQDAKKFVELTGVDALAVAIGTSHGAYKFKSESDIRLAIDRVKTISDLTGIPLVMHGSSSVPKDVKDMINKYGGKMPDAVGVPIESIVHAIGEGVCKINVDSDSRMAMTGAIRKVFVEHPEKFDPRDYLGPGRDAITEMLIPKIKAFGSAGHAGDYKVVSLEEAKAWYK
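Giardia FBPA (40 nM reagent) was preincubated 10 min at RT with compound (up to 57.5 uM final), then substrate plus GAPDH/TPI/NAD/arsenate coupling system with diaphorase/resazurin was added; resorufin fluorescence (525/598 nm) was read after 20 min.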
Shiga inhibitor = blocks Shiga toxin action in Vero cells | inhibition, % at 38.7 µM | Vero cells, Shiga toxin protein synthesis inhibition reporter | 9.2% of 290,000 active; in the data active = inhibition mostly above about 28%, no sharp cut-off; inactive = mostly below about 43%; also: 0% is about no effect
* hit, by the source's call; ? = inconclusive; / = no result given; [ ] = another dose, or the depositor's remark. Hits are enriched below; roughly 14% of the tested compounds scored in any of these assays. Unless noted, calls follow the shape of the dose curve; as a rule, active = well fitted curve in the direction sought with a large enough effect; inconclusive = small, poorly fitted or top-dose-only effect, or another doubt; inactive = no such curve, though single readings can be large; an effect the other way counts as inactive or inconclusive.

SMILES	CHX counter	NS1 inh	LmPK inhibitor	FBPA Giardia inh	Shiga inhibitor
CC(=O)c1ccc(NC(=O)COC(=O)CCC(=O)c2cccs2)cc1	-0.7	-1.7%	4.1%	8.6%	-9.9
COc1cccc(NC(=O)CN2CCN(CC(=O)Nc3ccc(F)cc3)CC2)c1	-4.4	-1.9%	3.5%	-4.6%	-7.1
O=C(OC1CCCCC1=O)c1cc(S(=O)(=O)N2CCOCC2)ccc1F (stereo unspecified)	-2.1	3.0%	-5.8%	/	-7.0
Cc1nn(C)c(C(=O)N/N=C/c2ccncc2)c1Cl	5.2	1.8%	-1.7%	/	17.0
COc1cc(N=CC2=C(O)c3ccccc3C2=O)cc(OC)c1	20.0*	3.5%	-4.0%	-8.0%	63.9*
CC(=O)c1cccc(NS(=O)(=O)N2CCOCC2)c1	2.8	6.2%	-6.8%	/	-8.1
C/C(=N\NC(=O)c1ccccc1)c1ccc(NC(=O)c2cccs2)cc1	22.5*	-15.0%	-3.4%	0.5%	105.8*
CN1CCCC(OC(=O)c2ccc(C#N)cc2)C1 (stereo unspecified)	0.9	2.7%	-9.3%	-10.8%	1.0
COc1cc(C=O)ccc1OCCCCOc1ccccc1[N+](=O)[O-]	14.8*	-21.0%	4.6%	1.5%	34.9*
CN(C)c1cccc(C(=O)OCC(=O)Nc2ccccc2Cl)c1	21.8	/	2.9%	-10.9%	42.1*
Cc1ccc(-c2nc3ccccc3o2)cc1NC(=S)NC(=O)c1cc2ccccc2o1	45.0*	?	2.1%	-1.1%	84.7*
Cc1cc(=O)oc2cc3c(cc12)OCCN3	8.3	-15.2%	-2.6%	-8.9%	10.7
COCCn1c(=O)c(-c2cc(F)cc(F)c2)nc2cnc(N3CCOCC3)nc21	/	/	/	6.9%	/
COc1cccc(/C=C2\CCCCC2=O)c1	15.5*	-3.8%	-2.6%	-1.1%	38.5
Nc1ccccc1C(=O)N=Nc1[nH]c(N)c2ccccc12	43.6*	11.2%	-21.3%	20.9%	16.2*
CCCCC[C@H]1CN(C2CCCCC2)C(=O)[C@@H]1CC(=O)NCc1ccccc1	-2.6	-49.5%	4.3%	3.9%	-4.0
O=C(COc1ccccc1[N+](=O)[O-])Nc1cccnc1	31.1*	/	3.2%	2.0%	89.8*
CC(=O)Nc1ccc(S(=O)(=O)Nc2nc3ccccc3nc2N2CCc3ccccc3C2)cc1	46.6*	?	1.7%	16.1%	103.0*
COC(=O)Nc1ccc(S(=O)(=O)NC2CCCCC2)cc1	-4.1	1.6%	-0.4%	/	12.9
Cc1ccc(C(=O)NNC(=O)Cn2nnc3ccccc32)cc1	17.0*	-0.5%	1.5%	3.7%	41.1*
O=S(=O)(CCSc1nc2ccccc2o1)c1nc2ccccc2s1	-2.9	0.4%	6.0%	-23.4%	-13.1
O=C1C2C=CC=CC2=NC(=S)N1CCN1CCC(=C(c2ccc(F)cc2)c2ccc(F)cc2)CC1 (stereo unspecified)	/	?	/	-5.5%	/
Cc1cccc(N/N=C2/COC(C)(C)CC2=O)c1	77.6*	3.3%	-10.5%	3.9%	132.8*
COc1ccc(Cn2c(O)c(/C=N/NC(=O)c3ccccc3O)c(=O)[nH]c2=O)cc1	13.0*	20.0%	3.3%	?	19.6
COc1ccc(C(=O)CCc2nc3ccccc3s2)cc1	49.6*	-9.4%	2.3%	-12.3%	41.1*
SMILES	CHX counter	NS1 inh	LmPK inhibitor	FBPA Giardia inh	Shiga inhibitor
CN(C)C(=O)c1cc(C(=O)Cc2ccccc2)c[nH]1	8.2	-2.6%	0.9%	10.7%	9.5
COC(=O)Nc1ccc(SCC(=O)c2ccccc2)cc1	51.0*	/	5.2%	9.3%	61.9*
O=S(=O)(CCC(F)=C(F)F)c1nnnn1C1CCCCC1	/	/	/	1.9%	/
Clc1nc2c(-c3ccccc3)nnn2c2ccccc12	23.8*	-30.6%	-12.4%	-4.2%	25.0
CCc1cc2c(=O)c(-c3cscn3)coc2cc1O	30.9*	-8.3%[9.22 µM]	-6.5%	5.4%	67.1*
Cc1ccc2c(c1)C(c1ccccc1)=NCC(=O)N2	-1.9	-5.6%	3.6%	1.3%	-7.8
Cc1nc(NC(=O)c2ccc(Br)o2)sc1C	44.8*	-62.3%	15.8µM*	-8.3%	62.9*
CC(=O)Nc1ccc(Oc2ccccc2)cc1	-1.5	-1.1%	6.2%	-7.8%	3.4
O=C(c1cccc(Br)c1)N1CCCC1	1.3	-3.5%	11.0%	3.3%	-11.5
O=C(Nc1cccc(F)c1)N1CC=C(c2ccc(Cl)cc2)CC1	45.8*	-139.7%	3.0%	-22.9%	75.1*
Cc1ccsc1/C=N/Nc1nc(=O)[nH]nc1C	34.1*	/	?	?	111.8*
CCCCn1c(N)c(N(Cc2ccccc2OC)C(=O)CCC(C)C)c(=O)[nH]c1=O	-4.6	4.9%	-5.2%	/	-13.9
